According to PubChem BioAssay AID1159580 (chemical genetic matrix, 2015):
The whole screen tested about 5,500 compounds, of which about 2,000 (36%) were called active. Roughly 18% stayed inconclusive and do not appear here. Rule as the data show it: active = normalized growth mostly below about 0.91 (no sharp cut-off); inconclusive = no clear call, values can overlap the other calls; inactive = mostly above about 0.92. The list shows a part of the results.

Test: chemical genetic growth profiling, strain panel (AID 1159580);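 also: tested at 20 µM; growth read once vehicle control cultures reached saturation at 30 °C; 1 = growth at the plate median or of vehicle wells; lower values mean less growth of the strain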
Details: S. cerevisiae deletion strains, growth OD

Measured: normalized growth

Cc1ccc2nc(-c3ccc([N+](=O)[O-])o3)oc(=O)c2c1
inactive: strain NNK1, hits give low values 0.93
active: locus YAR019C, strain CDC15, hits give low values 0.0888 | locus YBL105C, strain PKC1, hits give low values 0.0913 | locus YBR135W, strain CKS1, hits give low values 0.193 | locus YBR136W, strain MEC1, hits give low values 0.181 | locus YBR160W, strain CDC28, hits give low values 0.231 | locus YDL017W, strain CDC7, hits give low values 0.259 | locus YDL028C, strain MPS1, hits give low values 0.595 | locus YDL101C, strain DUN1, hits give low values 0.162 | locus YDL214C, strain PRR2, hits give low values 0.1 | locus YDR226W, strain ADK1, hits give low values 0.361 | locus YDR477W, strain SNF1, hits give low values 0.0976 | locus YER123W, strain YCK3, hits give low values 0.14 | locus YER133W, strain GLC7, hits give low values 0.116 | locus YFL009W, strain cdc4, hits give low values 0.37 | locus YFL029C, strain CAK1, hits give low values 0.124 | locus YFR019W, strain FAB1, hits give low values 0.112 | locus YFR028C, strain CDC14, hits give low values 0.149 | locus YGR040W, strain KSS1, hits give low values 0.109 | locus YGR052W, strain FMP48, hits give low values 0.112 | locus YGR092W, strain DBF2, hits give low values 0.108 | locus YHR030C, strain SLT2, hits give low values 0.141 | locus YHR079C, strain IRE1, hits give low values 0.139 | locus YHR082C, strain KSP1, hits give low values 0.131 | locus YHR205W, strain SCH9, hits give low values 0.00195 | locus YIL147C, strain SLN1, hits give low values 0.52 | locus YJL095W, strain BCK1, hits give low values 0.121 | locus YJL157C, strain FAR1, hits give low values 0.0957 | locus YJR016C, strain ILV3, hits give low values 0.376 | locus YJR066W, strain TOR1 (second series), hits give low values 0.103 | locus YJR066W, strain TOR1, hits give low values 0.121 | locus YKL048C, strain ELM1, hits give low values 0.119 | locus YKL067W, strain YNK1, hits give low values 0.138 | locus YKL101W, strain HSL1, hits give low values 0.107 | locus YKL193C, strain SDS22, hits give low values 0.142 | locus YKL203C, strain TOR2, hits give low values 0.101 | locus YLR113W, strain HOG1, hits give low values 0.157 | locus YLR133W, strain CKI1, hits give low values 0.0945 | locus YLR403W, strain SFP1, hits give low values 0.000914 | locus YML070W, strain DAK1, hits give low values 0.12 | locus YMR001C, strain CDC5, hits give low values 0.127 | locus YMR205C, strain PFK2 (second series), hits give low values 0.11 | locus YMR277W, strain FCP1, hits give low values 0.124 | locus YNL006W, strain LST8, hits give low values 0.0975 | locus YNL020C, strain ARK1, hits give low values 0.105 | locus YNL161W, strain CBK1, hits give low values 0.142 | locus YNL183C, strain NPR1, hits give low values 0.118 | locus YNL207W, strain RIO2, hits give low values 0.12 | locus YNL222W, strain SSU72, hits give low values 0.101 | locus YNL307C, strain MCK1 (second series), hits give low values 0.1 | locus YOL078W, strain AVO1, hits give low values 0.164 | locus YOL136C, strain PFK27, hits give low values 0.19 | locus YOR061W, strain CKA2, hits give low values 0.0958 | locus YOR119C, strain RIO1, hits give low values 0.123 | locus YOR231W, strain MKK1, hits give low values 0.127 | locus YOR329C, strain SCD5, hits give low values 0.0982 | locus YPL031C, strain PHO85, hits give low values 0.102 | locus YPL153C, strain RAD53, hits give low values 0.136 | locus YPL204W, strain HRR25, hits give low values 0.116 | locus YPL209C, strain IPL1, hits give low values 0.179 | locus YPL256C, strain CLN2, hits give low values 0.174 | locus YPR025C, strain CCL1, hits give low values 0.119 | locus YPR111W, strain DBF20, hits give low values 0.32 | strain TSCII, hits give low values 0.106
